The results in this text go back to publication PMC13541613, “GHT-SELEX demonstrates unexpectedly high intrinsic sequence specificity and complex DNA binding of many human transcription factors”.

Assay in all cases: HT-SELEX; 20 mM HEPES pH 7, 140 mM KCl, 5 mM NaCl, 1 mM K2HPO4, 2 mM MgSO4, 100 uM EGTA, ZnSO4, 0.1% Tween20; room temperature, 1 h; high values mean tight binding
Conditions in all cases: protein: ivt; tags: eGFP (N-terminal); dsDNA, one strand shown

Test [1] concerns the target ZNF721 full-length (Homo sapiens, UniProt Q8TF20-2 1-923). The method, boiled down:
(§1)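 The binding signal is a relative k-mer count in selected reads, and higher values mean tighter binding. To obtain these reads, bead-bound tagged transcription factor (full-length or DNA-binding-domain fragment, produced in HEK293 lysate or cell-free extract) was mixed with a randomized 40-base DNA library for 1 h at room temperature in low-stringency HEPES/KCl buffer with Tween20. Bound DNA was recovered by washing and heat elution, PCR-amplified through successive cycles and sequenced on Illumina (~3 million 60 bp reads per sample).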

For test [2], the target named is ZNF721 DBD1 (Homo sapiens, UniProt Q8TF20-2 29-461). An outline of the steps: as §1
ZNF721 DBD1, sequence (Q8TF20 17-449): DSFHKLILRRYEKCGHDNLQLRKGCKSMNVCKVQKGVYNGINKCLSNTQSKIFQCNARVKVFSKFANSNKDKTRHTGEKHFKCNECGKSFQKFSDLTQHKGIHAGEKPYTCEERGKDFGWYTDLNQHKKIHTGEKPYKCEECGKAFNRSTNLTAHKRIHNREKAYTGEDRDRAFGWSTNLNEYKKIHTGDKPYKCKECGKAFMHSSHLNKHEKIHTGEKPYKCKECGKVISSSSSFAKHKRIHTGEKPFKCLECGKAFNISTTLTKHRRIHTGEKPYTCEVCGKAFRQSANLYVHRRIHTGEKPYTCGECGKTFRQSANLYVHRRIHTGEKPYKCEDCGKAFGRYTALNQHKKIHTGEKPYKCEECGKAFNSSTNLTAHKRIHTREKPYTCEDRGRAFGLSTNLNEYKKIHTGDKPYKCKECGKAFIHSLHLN
Test [3] concerns the target ZNF721 DBD2 (Homo sapiens, UniProt Q8TF20-2 395-923). An outline of the steps:
as §1

ZNF721 full-length, sequence (Q8TF20 other isoform, or with tags, fused parts or gaps): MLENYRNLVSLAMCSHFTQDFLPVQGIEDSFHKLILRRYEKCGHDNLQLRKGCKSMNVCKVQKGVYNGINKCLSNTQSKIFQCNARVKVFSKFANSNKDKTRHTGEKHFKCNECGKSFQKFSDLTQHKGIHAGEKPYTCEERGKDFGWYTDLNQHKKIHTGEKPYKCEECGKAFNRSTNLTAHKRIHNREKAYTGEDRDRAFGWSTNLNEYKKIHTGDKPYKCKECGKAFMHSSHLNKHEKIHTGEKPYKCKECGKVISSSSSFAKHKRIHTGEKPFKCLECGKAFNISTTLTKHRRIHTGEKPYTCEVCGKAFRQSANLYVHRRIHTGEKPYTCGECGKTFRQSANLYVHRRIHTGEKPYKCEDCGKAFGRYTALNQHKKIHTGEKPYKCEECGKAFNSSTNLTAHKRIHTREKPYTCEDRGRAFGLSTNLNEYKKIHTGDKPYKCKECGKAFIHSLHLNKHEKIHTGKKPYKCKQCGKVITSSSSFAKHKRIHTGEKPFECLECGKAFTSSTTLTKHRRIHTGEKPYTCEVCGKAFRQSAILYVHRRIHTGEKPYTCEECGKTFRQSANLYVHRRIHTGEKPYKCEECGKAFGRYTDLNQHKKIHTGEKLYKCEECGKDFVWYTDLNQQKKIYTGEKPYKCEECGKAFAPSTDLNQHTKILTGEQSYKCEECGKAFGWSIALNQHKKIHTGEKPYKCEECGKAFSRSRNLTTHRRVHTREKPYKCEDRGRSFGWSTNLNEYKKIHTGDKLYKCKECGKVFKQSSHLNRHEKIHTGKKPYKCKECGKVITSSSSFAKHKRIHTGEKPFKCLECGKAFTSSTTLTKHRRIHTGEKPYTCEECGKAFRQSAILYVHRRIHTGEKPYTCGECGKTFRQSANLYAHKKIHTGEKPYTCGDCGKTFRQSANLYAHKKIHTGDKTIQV
ZNF721 DBD2, sequence (Q8TF20 383-911): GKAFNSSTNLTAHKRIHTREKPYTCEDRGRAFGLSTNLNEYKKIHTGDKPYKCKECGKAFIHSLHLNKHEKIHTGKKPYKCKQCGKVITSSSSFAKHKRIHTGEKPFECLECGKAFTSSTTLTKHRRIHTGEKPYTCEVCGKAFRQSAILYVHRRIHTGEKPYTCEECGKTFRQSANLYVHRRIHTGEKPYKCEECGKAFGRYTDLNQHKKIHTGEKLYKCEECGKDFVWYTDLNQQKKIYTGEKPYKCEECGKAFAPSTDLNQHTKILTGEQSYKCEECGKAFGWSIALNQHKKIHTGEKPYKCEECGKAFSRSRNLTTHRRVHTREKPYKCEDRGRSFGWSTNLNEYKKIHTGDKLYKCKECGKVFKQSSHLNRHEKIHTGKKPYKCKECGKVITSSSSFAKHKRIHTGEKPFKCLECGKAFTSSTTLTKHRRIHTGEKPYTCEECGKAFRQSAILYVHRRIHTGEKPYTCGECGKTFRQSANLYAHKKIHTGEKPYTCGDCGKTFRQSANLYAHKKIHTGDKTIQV

As to CCCACCCCAA, the binding signal in test [1] was determined as 0.151 relative 10-mer count; in test [2] it was 0.00642 relative 10-mer count; in test [3], 0.00575 relative 10-mer count.

Turning to CCCCGCCCAC, the binding signal is 0.202 relative 10-mer count in test [1], 0.00771 relative 10-mer count in test [2] and 0.00407 relative 10-mer count in test [3].

For the sequence AAAGGCATAC, the results for the binding signal in test [1], in test [2] and in test [3] were 0.129 relative 10-mer count, 0.00142 relative 10-mer count and 0.123 relative 10-mer count, respectively.

Consider ATGGGTGGGG, for which the binding signal is 0.109 relative 10-mer count in test [1], 0.00427 relative 10-mer count in test [2] and 0.00372 relative 10-mer count in test [3].

Consider CCCGCCGCCC, for which the binding signal in test [1] is 0.194 relative 10-mer count; in test [2] it was 0.00532 relative 10-mer count; in test [3] it was 0.00192 relative 10-mer count.

With CCCCCGCCCA, the binding signal in test [1] is 0.167 relative 10-mer count; in test [2] it was 0.00638 relative 10-mer count; in test [3], 0.00192 relative 10-mer count.

In the case of AACAGGGTAT, the results for the binding signal in test [1], in test [2] and in test [3] were 0.138 relative 10-mer count, 0.00119 relative 10-mer count and 0.2 relative 10-mer count, respectively.

For AAAAAAGCAT, the binding signal came to 0.343 relative 10-mer count in test [1], 0.0588 relative 10-mer count in test [2] and 0.067 relative 10-mer count in test [3].

ACCGAAAAAA: the binding signal in test [1] was found to be 0.104 relative 10-mer count; in test [2], 0.00949 relative 10-mer count; in test [3] it was 0.0485 relative 10-mer count.

For TCCCCACCCA, the values for the binding signal in test [1], in test [2] and in test [3] were 0.122 relative 10-mer count, 0.00495 relative 10-mer count and 0.00431 relative 10-mer count, respectively.

AGTGTATCCA: the values for the binding signal in test [1], in test [2] and in test [3] were 0.248 relative 10-mer count, 0.11 relative 10-mer count and 0.197 relative 10-mer count, respectively.

In the case of CTGCCCACCC, the binding signal in test [1] came out at 0.102 relative 10-mer count; in test [2], 0.00394 relative 10-mer count; in test [3], 0.00216 relative 10-mer count.

On to AAAAAAAGGC, for which the binding signal came out at 0.162 relative 10-mer count in test [1], 0.00225 relative 10-mer count in test [2] and 0.117 relative 10-mer count in test [3].

Consider ACAGTGTATC, for which the binding signal in test [1] was found to be 0.137 relative 10-mer count; in test [3], 0.202 relative 10-mer count.

On to AAAAACAGCC, for which the binding signal was determined as 0.167 relative 10-mer count in test [1] and 0.172 relative 10-mer count in test [3].

Take ACAGCGTCTC: the binding signal in test [1] is 0.212 relative 10-mer count; in test [3], 0.344 relative 10-mer count.

As for CTGTTTTTTC, the binding signal was found to be 0.357 relative 10-mer count in test [1] and 0.365 relative 10-mer count in test [3].

Regarding AAAAGCAGGG, the results for the binding signal in test [1] and in test [3] were 0.207 relative 10-mer count and 0.218 relative 10-mer count, respectively.

For AACAGTGTTG, the binding signal in test [1] turned out to be 0.127 relative 10-mer count; in test [3] it was 0.327 relative 10-mer count.

For AGAAAAACAG, the results for the binding signal in test [1] and in test [3] were 0.178 relative 10-mer count and 0.208 relative 10-mer count, respectively.

For CATCCCACCC, the binding signal in test [1] came to 0.138 relative 10-mer count; in test [2], 0.00527 relative 10-mer count; in test [3] it was 0.00563 relative 10-mer count.

Consider AAAAACAGAA, for which the binding signal in test [1] worked out at 0.108 relative 10-mer count; in test [3], 0.0718 relative 10-mer count.

Consider ACAAAAAACA, for which the binding signal in test [1] came to 0.143 relative 10-mer count; in test [2], 0.00197 relative 10-mer count; in test [3], 0.172 relative 10-mer count.

On to AAAACAGGAT, for which the binding signal worked out at 0.12 relative 10-mer count in test [1] and 0.133 relative 10-mer count in test [3].

Take AAACAGGGTT: the binding signal in test [1] was found to be 0.271 relative 10-mer count; in test [3] it was 0.368 relative 10-mer count.

With GGGGTGGGAC, the binding signal was 0.111 relative 10-mer count in test [1], 0.00449 relative 10-mer count in test [2] and 0.00108 relative 10-mer count in test [3].

AAAGCAGTGT: the binding signal is 0.513 relative 10-mer count in test [1] and 0.632 relative 10-mer count in test [3].

On to ATAAAACAGC, for which the binding signal turned out to be 0.158 relative 10-mer count in test [1] and 0.214 relative 10-mer count in test [3].

With AAAAAACAGT, the binding signal was found to be 0.466 relative 10-mer count in test [1] and 0.516 relative 10-mer count in test [3].

On to AAAAACTAGC, for which the binding signal in test [1] was 0.103 relative 10-mer count; in test [3], 0.135 relative 10-mer count.

Consider AATAAAACAG, for which the binding signal in test [1] was determined as 0.132 relative 10-mer count; in test [3], 0.168 relative 10-mer count.

For the sequence AAGCAGCGTC, the figures for the binding signal in test [1] and in test [3] were 0.112 relative 10-mer count and 0.133 relative 10-mer count, respectively.

AAACGCTGTT: the binding signal came out at 0.236 relative 10-mer count in test [1] and 0.44 relative 10-mer count in test [3].

As for AAAACTAGCA, the binding signal in test [1] was 0.127 relative 10-mer count; in test [3] it was 0.173 relative 10-mer count.

For AAAACAGGGT, the binding signal stood at 0.391 relative 10-mer count in test [1] and 0.506 relative 10-mer count in test [3].

Consider CCCCACCCCG, for which the binding signal in test [1] amounted to 0.186 relative 10-mer count; in test [2], 0.00784 relative 10-mer count; in test [3], 0.00384 relative 10-mer count.

As for CAGCGTTTCC, the binding signal came out at 0.342 relative 10-mer count in test [1] and 0.861 relative 10-mer count in test [3].

On to CAGGGTATCC, for which the binding signal was 0.221 relative 10-mer count in test [1] and 0.431 relative 10-mer count in test [3].

Regarding CCAAAAACAG, the binding signal in test [1] amounted to 0.108 relative 10-mer count; in test [3], 0.144 relative 10-mer count.

On to AAAGCAGGGT, for which the binding signal in test [1] came out at 0.272 relative 10-mer count; in test [2], 0.00115 relative 10-mer count; in test [3], 0.337 relative 10-mer count.

Consider AACAGCGTAT, for which the binding signal was determined as 0.225 relative 10-mer count in test [1] and 0.366 relative 10-mer count in test [3].

In the case of AACCCTGCTT, the figures for the binding signal in test [1] and in test [3] were 0.197 relative 10-mer count and 0.258 relative 10-mer count, respectively.

As to AAAACAGTGT, the binding signal in test [1] turned out to be 0.495 relative 10-mer count; in test [3], 0.712 relative 10-mer count.

Regarding ACAGTGTTGC, the binding signal in test [1] stood at 0.13 relative 10-mer count; in test [3], 0.341 relative 10-mer count.

CAGCGTTGCC: the binding signal in test [1] stood at 0.143 relative 10-mer count; in test [3], 0.423 relative 10-mer count.

In the case of AAAAAAGCAG, the figures for the binding signal in test [1], in test [2] and in test [3] were 0.862 relative 10-mer count, 0.0227 relative 10-mer count and 0.588 relative 10-mer count, respectively.

Consider AAACAAACAG, for which the binding signal in test [1] was determined as 0.143 relative 10-mer count; in test [3] it was 0.0858 relative 10-mer count.

Turning to CAGCATCTCC, the results for the binding signal in test [1] and in test [3] were 0.126 relative 10-mer count and 0.214 relative 10-mer count, respectively.

Turning to AGCAGTGTTG, the binding signal was determined as 0.13 relative 10-mer count in test [1] and 0.223 relative 10-mer count in test [3].

For GAAACACTGC, the binding signal is 0.118 relative 10-mer count in test [1] and 0.188 relative 10-mer count in test [3].

Turning to AACGCTGCTT, the binding signal in test [1] amounted to 0.207 relative 10-mer count; in test [3] it was 0.327 relative 10-mer count.

AAACAGTGTC: the binding signal came to 0.116 relative 10-mer count in test [1] and 0.209 relative 10-mer count in test [3].
